The results in this text go back to the supplement of paper PMC9844399.

Molecules are shown by their SMILES.
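Also: Hoechst-stained nuclei counted by automated confocal imaging of four fields per well in 384-well plates, with the robust Z-score based on the per-plate DMSO median and robust SD.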

The subject of the experiment is HeLa. Kind of experiment: nuclear count per well, robust Z-score vs DMSO; higher = more cells (less toxicity). As to conditions: 10 µM; 6 h.
For `COc1cc([C@@H]2c3cc4c(cc3[C@H](O)[C@H]3COC(=O)[C@H]23)OCO4)cc(OC)c1OC` [Podofilox], the “nuclear count per well” value is -2.36.

As to `CC(=O)N[C@H]1[C@@H](O[C@@H]2O[C@H](CC(O)[C@H]3O[C@@H](n4ccc(=O)[nH]c4=O)[C@H](O)[C@@H]3O)[C@H](O)[C@H](O)[C@H]2NC(=O)/C=C/CC(C)C)O[C@H](CO)[C@@H](N)[C@@H]1O` (some centres undefined) [Tunicamycin], the “nuclear count per well” value is -1.09.

Take `CNc1ccc2oc(CC3OC4(CCC3C)OC(C(C)C(=O)c3ccc[nH]3)C(C)CC4C)nc2c1C(=O)O` (centres undefined): the “nuclear count per well” value is 0.0899.

As to `CCCCCc1cc(O)c2c(c1)OC(C)(C)C1CCC(C(=O)O)=CC21` (centres undefined) [Tetrahydrocannabinol-7-oic acid], the “nuclear count per well” value was determined as 0.385.

Consider `CN1C(=O)CC(=O)N(c2ccccc2)c2cc(Cl)ccc21` [Clobazam], for which the “nuclear count per well” value is 1.03.

`C[C@H]1C(=O)O[C@@H]2CCN3CC=C(COC(=O)[C@](C)(O)[C@]1(C)O)[C@H]23` [Monocrotaline]: the “nuclear count per well” value amounted to 1.08.

For the compound `C[C@@H](CN1CCC(n2c(=O)[nH]c3cc(Br)ccc32)CC1)NC(=O)[C@@H]1C[C@H]1c1ccccc1`, the “nuclear count per well” value is -0.101.

As for `C[C@H](CCC(=O)O)C[C@H](C)C[C@H](C)C(=O)/C=C(\O)[C@H](C)C[C@H](C)C/C=C/[C@@H](C)[C@@H](O)[C@@H](C)[C@@H](O)C[C@@H]1CC[C@@](C)([C@H]2CC[C@@](C)([C@@H](C)O)O2)O1` [Ionomycin], the “nuclear count per well” value is -2.37.

For `COc1cccc2c1cc([N+](=O)[O-])c1c(C(=O)O)cc3c(c12)OCO3` [Aristolochic acid], the “nuclear count per well” value was 0.192.
